This passage reports binding signal results from paper PMC11006913.

What all share (assay): PBM; 200 nM protein, PBS
Holding throughout (conditions): dsDNA, one strand shown

One experiment addresses T1, VENTX (Homo sapiens, UniProt O95231 78-163, R121Q).
T1 sequence: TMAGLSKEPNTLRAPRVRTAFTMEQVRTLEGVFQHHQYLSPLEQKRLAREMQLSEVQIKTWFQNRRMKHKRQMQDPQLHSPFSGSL

Experiment [1] addresses HOXA4 (Homo sapiens, UniProt Q00056 201-287, W262R).
In experiment [2] the target is HOXA7 (Homo sapiens, UniProt P31268 116-202).
For experiment [3], the target named is ALX4 (Homo sapiens, UniProt Q9H161 200-286).
Experiment [4] deals with PRRX1 (Homo sapiens, UniProt P54821 80-166, F113S).
In experiment [5] the target is HOXB6 (Homo sapiens, UniProt P17509 132-218, K202E).
Experiment [6] has as its target ALX4 (Homo sapiens, UniProt Q9H161 200-286, Q225E).
Experiment [7] has as its target HOXA2 (Homo sapiens, UniProt O43364 129-215, R185T).
Experiment [8] deals with MSX2 (Homo sapiens, UniProt P35548 130-214, R199I).
The target of experiment [9] is HOXA2 (Homo sapiens, UniProt O43364 129-215, R185K).
Experiment [10] addresses HOXA4 (Homo sapiens, UniProt Q00056 201-287).
Experiment [11] concerns the target MSX2 (Homo sapiens, UniProt P35548 130-214).
In experiment [12] the target is MSX2 (Homo sapiens, UniProt P35548 130-214, F161Y).
The target in experiment [13] is VAX1 (Homo sapiens, UniProt Q5SQQ9 86-172, T142I).
Experiment [14] addresses HOXA7 (Homo sapiens, UniProt P31268 116-202, W177C).
In another experiment the target is ALX1 (Homo sapiens, UniProt Q15699 118-204).
The target in experiment [15] is HOXA4 (Homo sapiens, UniProt Q00056 201-287, W262F).
The target in experiment [16] is PRRX1 (Homo sapiens, UniProt P54821 80-166).
Experiment [17] has as its target VAX1 (Homo sapiens, UniProt Q5SQQ9 86-172, K157R).
The target in experiment [18] is HOXB6 (Homo sapiens, UniProt P17509 132-218).
Sequence of HOXB6 (Homo sapiens, UniProt P17509 132-218) (P17509 132-218): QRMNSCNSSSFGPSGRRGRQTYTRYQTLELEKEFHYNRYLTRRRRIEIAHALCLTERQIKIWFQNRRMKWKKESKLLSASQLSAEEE

Sequence of MSX2 (Homo sapiens, UniProt P35548 130-214) (P35548 130-214): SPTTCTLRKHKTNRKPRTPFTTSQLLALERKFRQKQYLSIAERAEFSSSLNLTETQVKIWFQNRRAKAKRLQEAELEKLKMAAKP
Sequence of ALX4 (Homo sapiens, UniProt Q9H161 200-286) (Q9H161 200-286): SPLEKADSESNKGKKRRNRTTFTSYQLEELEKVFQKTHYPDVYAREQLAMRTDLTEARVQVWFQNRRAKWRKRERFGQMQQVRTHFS
Sequence of HOXB6 (Homo sapiens, UniProt P17509 132-218, K202E) (P17509 132-218 K202E): as the sequence (P17509 132-218) above, with K71E counted along it
Sequence of ALX4 (Homo sapiens, UniProt Q9H161 200-286, Q225E) (Q9H161 200-286 Q225E): as the sequence (Q9H161 200-286) above, with Q26E counted along it
Sequence of PRRX1 (Homo sapiens, UniProt P54821 80-166, F113S) (P54821 80-166 F113S): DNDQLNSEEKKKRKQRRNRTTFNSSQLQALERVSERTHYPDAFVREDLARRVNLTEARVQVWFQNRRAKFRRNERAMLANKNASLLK
Sequence of HOXA4 (Homo sapiens, UniProt Q00056 201-287, W262R) (Q00056 201-287 W262R): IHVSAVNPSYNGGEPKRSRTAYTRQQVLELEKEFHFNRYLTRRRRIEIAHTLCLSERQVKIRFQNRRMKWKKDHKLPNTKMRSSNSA
Sequence of HOXA7 (Homo sapiens, UniProt P31268 116-202, W177C) (P31268 116-202 W177C): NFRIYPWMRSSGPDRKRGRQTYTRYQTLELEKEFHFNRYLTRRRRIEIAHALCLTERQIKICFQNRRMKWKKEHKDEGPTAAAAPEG
Sequence of VAX1 (Homo sapiens, UniProt Q5SQQ9 86-172, T142I) (Q5SQQ9 86-172 T142I): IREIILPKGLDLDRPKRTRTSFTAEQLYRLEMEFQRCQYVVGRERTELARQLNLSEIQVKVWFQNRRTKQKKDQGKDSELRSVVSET
Sequence of ALX1 (Q15699 118-204): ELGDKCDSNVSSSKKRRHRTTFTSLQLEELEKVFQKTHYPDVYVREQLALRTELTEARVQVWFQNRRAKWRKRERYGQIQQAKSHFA
Sequence of MSX2 (Homo sapiens, UniProt P35548 130-214, F161Y) (P35548 130-214 F161Y): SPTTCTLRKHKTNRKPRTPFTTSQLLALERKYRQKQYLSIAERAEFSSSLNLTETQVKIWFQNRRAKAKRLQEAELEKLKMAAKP
Sequence of MSX2 (Homo sapiens, UniProt P35548 130-214, R199I) (P35548 130-214 R199I): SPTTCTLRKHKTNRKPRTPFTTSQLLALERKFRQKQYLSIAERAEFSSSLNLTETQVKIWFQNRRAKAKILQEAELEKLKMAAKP
Sequence of HOXA4 (Homo sapiens, UniProt Q00056 201-287, W262F) (Q00056 201-287 W262F): as the sequence (Q00056 201-287 W262R) above, with R62F counted along it
Sequence of HOXA2 (Homo sapiens, UniProt O43364 129-215, R185T) (O43364 129-215 R185T): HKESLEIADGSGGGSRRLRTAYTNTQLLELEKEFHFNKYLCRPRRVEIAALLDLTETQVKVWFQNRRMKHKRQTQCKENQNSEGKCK
Sequence of HOXA2 (Homo sapiens, UniProt O43364 129-215, R185K) (O43364 129-215 R185K): as the sequence (O43364 129-215 R185T) above, with T57K counted along it
Sequence of HOXA7 (Homo sapiens, UniProt P31268 116-202) (P31268 116-202): as the sequence (P31268 116-202 W177C) above, with C62W counted along it
Sequence of PRRX1 (Homo sapiens, UniProt P54821 80-166) (P54821 80-166): as the sequence (P54821 80-166 F113S) above, with S34F counted along it
Sequence of HOXA4 (Homo sapiens, UniProt Q00056 201-287) (Q00056 201-287): as the sequence (Q00056 201-287 W262R) above, with R62W counted along it
Sequence of VAX1 (Homo sapiens, UniProt Q5SQQ9 86-172, K157R) (Q5SQQ9 86-172 K157R): as the sequence (Q5SQQ9 86-172 T142I) above, with I57T, K72R counted along it

Consider ATCAATTA, for which the binding signal with VENTX is 12.3 upbm affinity estimate (log intensity, higher = more binding, comparable within an allelic series); in the experiment with HOXA4 [1], 10.7 upbm affinity estimate (log intensity, higher = more binding, comparable within an allelic series); in the experiment with HOXA7 [2] it was 11.7 upbm affinity estimate (log intensity, higher = more binding, comparable within an allelic series); in the experiment with ALX4 [3] it was 14.2 upbm affinity estimate (log intensity, higher = more binding, comparable within an allelic series); in the experiment with PRRX1 [4], 11.4 upbm affinity estimate (log intensity, higher = more binding, comparable within an allelic series); in the experiment with HOXB6 [5] it was 10.1 upbm affinity estimate (log intensity, higher = more binding, comparable within an allelic series). The binding signal in the experiment with ALX4 [6] was 13.7 upbm affinity estimate (log intensity, higher = more binding, comparable within an allelic series); with HOXA2 [7] it was 13.3 upbm affinity estimate (log intensity, higher = more binding, comparable within an allelic series); with MSX2 [8], 13.1 upbm affinity estimate (log intensity, higher = more binding, comparable within an allelic series); with HOXA2 [9], 13.6 upbm affinity estimate (log intensity, higher = more binding, comparable within an allelic series); with HOXA4 [10], 14.1 upbm affinity estimate (log intensity, higher = more binding, comparable within an allelic series); in the experiment with MSX2 [11] it was 14 upbm affinity estimate (log intensity, higher = more binding, comparable within an allelic series). Besides, the binding signal is 13.7 upbm affinity estimate (log intensity, higher = more binding, comparable within an allelic series) in the experiment with MSX2 [12]; 12.9 upbm affinity estimate (log intensity, higher = more binding, comparable within an allelic series) in the experiment with VAX1 [13]; 8.98 upbm affinity estimate (log intensity, higher = more binding, comparable within an allelic series) with HOXA7 [14]; 12.8 upbm affinity estimate (log intensity, higher = more binding, comparable within an allelic series) in the experiment with ALX1; 11.9 upbm affinity estimate (log intensity, higher = more binding, comparable within an allelic series) in the experiment with HOXA4 [15]; 13.6 upbm affinity estimate (log intensity, higher = more binding, comparable within an allelic series) with PRRX1 [16]. The binding signal is 13.1 upbm affinity estimate (log intensity, higher = more binding, comparable within an allelic series) with VAX1 [17] and 12.1 upbm affinity estimate (log intensity, higher = more binding, comparable within an allelic series) with HOXB6 [18].

Turning to ATAATTAG, the binding signal with VENTX was 12.4 upbm affinity estimate (log intensity, higher = more binding, comparable within an allelic series); with HOXA4 [1], 10.9 upbm affinity estimate (log intensity, higher = more binding, comparable within an allelic series); with HOXA7 [2], 11.8 upbm affinity estimate (log intensity, higher = more binding, comparable within an allelic series); in the experiment with ALX4 [3], 14.4 upbm affinity estimate (log intensity, higher = more binding, comparable within an allelic series); with PRRX1 [4], 11.9 upbm affinity estimate (log intensity, higher = more binding, comparable within an allelic series); with HOXB6 [5] it was 10.1 upbm affinity estimate (log intensity, higher = more binding, comparable within an allelic series). Moreover, the binding signal in the experiment with ALX4 [6] is 14.2 upbm affinity estimate (log intensity, higher = more binding, comparable within an allelic series); in the experiment with HOXA2 [7] it was 13.9 upbm affinity estimate (log intensity, higher = more binding, comparable within an allelic series); in the experiment with MSX2 [8] it was 13.2 upbm affinity estimate (log intensity, higher = more binding, comparable within an allelic series); with HOXA2 [9], 13.8 upbm affinity estimate (log intensity, higher = more binding, comparable within an allelic series); with HOXA4 [10] it was 14.2 upbm affinity estimate (log intensity, higher = more binding, comparable within an allelic series); with MSX2 [11] it was 14.1 upbm affinity estimate (log intensity, higher = more binding, comparable within an allelic series). Also, the binding signal in the experiment with MSX2 [12] was 13.7 upbm affinity estimate (log intensity, higher = more binding, comparable within an allelic series); in the experiment with VAX1 [13], 13.9 upbm affinity estimate (log intensity, higher = more binding, comparable within an allelic series); with HOXA7 [14], 9.08 upbm affinity estimate (log intensity, higher = more binding, comparable within an allelic series); in the experiment with ALX1, 12.9 upbm affinity estimate (log intensity, higher = more binding, comparable within an allelic series); with HOXA4 [15], 12.3 upbm affinity estimate (log intensity, higher = more binding, comparable within an allelic series); in the experiment with PRRX1 [16], 13.7 upbm affinity estimate (log intensity, higher = more binding, comparable within an allelic series). Also, the binding signal with VAX1 [17] is 13.9 upbm affinity estimate (log intensity, higher = more binding, comparable within an allelic series); with HOXB6 [18], 12.2 upbm affinity estimate (log intensity, higher = more binding, comparable within an allelic series).

Take GCAAGGGC: the binding signal is 9.8 upbm affinity estimate (log intensity, higher = more binding, comparable within an allelic series) with HOXA4 [1]; 9.73 upbm affinity estimate (log intensity, higher = more binding, comparable within an allelic series) with HOXA4 [10]; 9.87 upbm affinity estimate (log intensity, higher = more binding, comparable within an allelic series) with HOXA4 [15].

In the case of AATTAGTG, the binding signal is 11.9 upbm affinity estimate (log intensity, higher = more binding, comparable within an allelic series) in the experiment with VENTX; 13.9 upbm affinity estimate (log intensity, higher = more binding, comparable within an allelic series) with ALX4 [3]; 11.2 upbm affinity estimate (log intensity, higher = more binding, comparable within an allelic series) in the experiment with PRRX1 [4]; 13.2 upbm affinity estimate (log intensity, higher = more binding, comparable within an allelic series) in the experiment with ALX4 [6]; 12.8 upbm affinity estimate (log intensity, higher = more binding, comparable within an allelic series) in the experiment with HOXA2 [7]; 12.6 upbm affinity estimate (log intensity, higher = more binding, comparable within an allelic series) in the experiment with MSX2 [8]. Moreover, the binding signal with HOXA2 [9] is 13.1 upbm affinity estimate (log intensity, higher = more binding, comparable within an allelic series); with MSX2 [11], 13.5 upbm affinity estimate (log intensity, higher = more binding, comparable within an allelic series); with MSX2 [12], 13.2 upbm affinity estimate (log intensity, higher = more binding, comparable within an allelic series); with VAX1 [13], 12.6 upbm affinity estimate (log intensity, higher = more binding, comparable within an allelic series); with ALX1, 12.5 upbm affinity estimate (log intensity, higher = more binding, comparable within an allelic series); with HOXA4 [15], 11.6 upbm affinity estimate (log intensity, higher = more binding, comparable within an allelic series). In addition, the binding signal was 13.3 upbm affinity estimate (log intensity, higher = more binding, comparable within an allelic series) in the experiment with PRRX1 [16] and 12.8 upbm affinity estimate (log intensity, higher = more binding, comparable within an allelic series) with VAX1 [17].

Turning to CAATTATA, the binding signal with HOXA7 [2] was 11.4 upbm affinity estimate (log intensity, higher = more binding, comparable within an allelic series); with ALX4 [3] it was 13.8 upbm affinity estimate (log intensity, higher = more binding, comparable within an allelic series); in the experiment with PRRX1 [4], 11.5 upbm affinity estimate (log intensity, higher = more binding, comparable within an allelic series); in the experiment with HOXB6 [5] it was 10 upbm affinity estimate (log intensity, higher = more binding, comparable within an allelic series); in the experiment with ALX4 [6] it was 13.4 upbm affinity estimate (log intensity, higher = more binding, comparable within an allelic series); with MSX2 [8], 13.1 upbm affinity estimate (log intensity, higher = more binding, comparable within an allelic series). The binding signal with MSX2 [11] was 14 upbm affinity estimate (log intensity, higher = more binding, comparable within an allelic series); in the experiment with MSX2 [12], 13.7 upbm affinity estimate (log intensity, higher = more binding, comparable within an allelic series); with HOXA7 [14], 8.95 upbm affinity estimate (log intensity, higher = more binding, comparable within an allelic series); with ALX1, 12.3 upbm affinity estimate (log intensity, higher = more binding, comparable within an allelic series); with PRRX1 [16] it was 13.4 upbm affinity estimate (log intensity, higher = more binding, comparable within an allelic series); in the experiment with HOXB6 [18] it was 11.9 upbm affinity estimate (log intensity, higher = more binding, comparable within an allelic series).
